This is one part of a sample in which hits are shown more often than they occur.
ALOX12 inh: ALOX12 (human) lipoxygenase inhibition; P18054; purified 12hLO, xylenol orange hydroperoxide absorbance; Potency, µM (highest dose often 108 µM), inactives show at the top dose activity change, negative = inhibition, most hits filed as inhibitors; 580,000 compounds, 1.1% hits; also: potency is read from the fitted curve at half-maximal effect
Target sequence (P18054 whole entry, looked up): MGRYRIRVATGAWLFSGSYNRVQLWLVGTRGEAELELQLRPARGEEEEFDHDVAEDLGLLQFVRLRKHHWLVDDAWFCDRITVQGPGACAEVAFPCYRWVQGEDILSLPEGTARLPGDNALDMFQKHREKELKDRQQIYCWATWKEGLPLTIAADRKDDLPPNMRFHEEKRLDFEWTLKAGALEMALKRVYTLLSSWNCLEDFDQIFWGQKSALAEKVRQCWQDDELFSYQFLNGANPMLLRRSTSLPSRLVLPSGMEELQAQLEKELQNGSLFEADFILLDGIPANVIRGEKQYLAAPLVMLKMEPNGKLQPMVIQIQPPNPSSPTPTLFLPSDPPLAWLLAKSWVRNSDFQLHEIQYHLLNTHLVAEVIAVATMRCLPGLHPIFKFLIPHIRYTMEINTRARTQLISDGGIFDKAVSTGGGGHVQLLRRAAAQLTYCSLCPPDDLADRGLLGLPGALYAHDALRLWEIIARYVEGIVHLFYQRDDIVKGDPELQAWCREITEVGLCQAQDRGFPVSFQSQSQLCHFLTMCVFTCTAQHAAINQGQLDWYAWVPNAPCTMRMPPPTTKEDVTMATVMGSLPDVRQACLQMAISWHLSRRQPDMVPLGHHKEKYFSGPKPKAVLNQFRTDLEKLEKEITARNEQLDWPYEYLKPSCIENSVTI
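Purified human 12hLO (150 nM final) in 25 mM Hepes, 0.01% Triton X-100, pH 7.0 was preincubated 15 min at room temperature with compound. Then 40 uM arachidonic acid was added, 30 min. Hydroperoxide was read by Fe-XO absorbance ratio 573/405 nm.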
DT40 TDP1 CPT: DT40-hTDP1 cell growth loss with CPT. AID 686979. chicken DT40 Tdp1-/-;hTDP1 cells + 20 nM CPT, ATP luminescence, 48 h. Potency, µM (top dose mostly 46.2 µM), for inactives: at the top dose activity change, negative = growth inhibition, usual class: inhibitors. 420,000 compounds, 12% hits; also: potency is read from the fitted curve at half-maximal effect; nearly all actives have a fitted effect of over 55% in size
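Chicken DT40 Tdp1-/- cells complemented with human TDP1, 400 cells/well, exposed to compounds plus 20 nM camptothecin for at least 48 h at 37 C; viability read as ATP content by CellTiter-Glo luminescence.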
HT1080 IDH1KD tx: toxicity to HT-1080 IDH1 knockdown cells (counter line); HT-1080 IDH1 knockdown viability, ATP luminescence, 48 h; 360,000 compounds, 2% hits; AID 686971; Potency, µM (titrated, usually from 46.1 µM), for the others: at the top dose activity, negative = toxicity, usual class: cytotoxic;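 also: potency is read from the fitted curve at half-maximal effect; 0% = DMSO wells and -100% = cell-free medium wells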
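Cytotoxicity counter-line: IDH1KD HT-1080, 48 h, CellTiter-Glo. Curves classed by r2, magnitude and activity.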
IL1B secr inh: inhibitors of inflammasome signaling (IL-1 beta secretion); THP-1 LPS/ATP IL-1B secretion, AlphaLISA, 16 h; stronger effect = lower value; activity change, % at 57.5 µM; 360,000 compounds, 4.7% hits; AID 743279; in the data active = activity change below about -50%; inconclusive = mostly about -30% to -49%
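THP-1 cells pretreated 1 hr with compounds (up to 57.5 uM final), then stimulated with LPS (250 ng/mL final) plus ATP (1.25 mM final); secreted IL-1B measured by AlphaLISA after 16 hr, decreased signal indicating inhibition.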
HT1080-NT tox: kills 2HG-producing HT-1080-NT fibrosarcoma cells | 360,000 compounds, 1.6% hits | Potency, µM (titrated, usually from 46.1 µM), without a hit: at the highest dose activity, negative = less viability, usual class: cytotoxic | AID 686970 | HT-1080-NT fibrosarcoma viability, CellTiter-Glo ATP luminescence, 48 h;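 also: NT is the 2HG producing partner of a matched IDH1 knockdown line; potency is read from the fitted curve at half-maximal effect; 0% = DMSO-treated cells and -100% = media-only wells without cells; nearly all actives have a fitted effect of over 55% in size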
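Compounds were tested in concentration-response format on HT-1080-NT cells for 48 hours at 37 degrees C. Cell viability came from CellTiter-Glo luminescence; curves were classified by r2, response magnitude and activity.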
TDP1 cell noCPT: qHTS for Inhibitors of human tyrosyl-DNA phosphodiesterase 1 (TDP1): qHTS in cells in absence of CPT. DT40 Tdp1-/- hTDP1 cells, no CPT, ATP luminescence, 48 h. Potency, µM (highest dose often 46.2 µM), for inactives: top-dose activity change, negative = growth inhibition, actives largely listed as inhibitors. 420,000 compounds, 15% hits. AID 686978, 2013; also: potency is read from the fitted curve at half-maximal effect; nearly all actives have a fitted effect of over 55% in size
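Luminescent ATP content (CellTiter-Glo) served as the growth readout. Knockout chicken DT40 cells expressing human TDP1 were exposed to compounds without camptothecin for a minimum 48 hr at 37 °C.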
An asterisk follows results filed as active; ? = inconclusive; / = no result shown; [ ] = dose if it differs, or a comment. Unless noted, calls follow the shape of the dose curve; as a rule, active = well fitted curve in the direction sought with a large enough effect; inconclusive = small, poorly fitted or top-dose-only effect, or another doubt; inactive = no such curve, though single readings can be large; an effect the other way counts as inactive or inconclusive. Unless noted, % is scaled to controls: 0 for no effect and ±100 for the full control effect.

SMILES | ALOX12 inh | DT40 TDP1 CPT | HT1080 IDH1KD tx | IL1B secr inh | HT1080-NT tox | TDP1 cell noCPT
CC(C)CCNC(=O)C(c1ccc(O)cc1)N(Cc1cccs1)C(=O)C1COc2ccccc2O1 (stereo unspecified) | -35% | 23µM* | ? | -73* | ? | 16µM*
CC1CCC(C(C)C)C(OC(=O)COC(=O)c2ccc(N)cc2)C1 (stereo unspecified) | -11% | ? | -10% | 0 | -4% | ?
O=C(c1ccccn1)N1CCC12Cc1ccccc1NC2=O (stereo unspecified) | 21%[176 µM] | / | / | / | / | /
Cc1nnc(Cc2ccco2)c2n[nH]c(C)c12 | -2% | ? | 1% | -1 | 6% | ?
COc1cccc(CN2C(=O)OC3(CCN(C(=O)C4CCOCC4)CC3)C2(C)c2cccnc2)c1 (stereo unspecified) | 20% | / | / | / | / | /
Cc1nn2c(-c3cccc(NC(=O)CN4CCOCC4)c3)nnc2c2ccccc12 | 11% | 29µM* | -18% | / | -22% | 13µM*
COc1ccc(NC(=S)Nc2ccc(OCc3ccccc3)cc2)c(OC)c1 | 35µM* | 21µM* | -11% | 34 | -14% | 26µM*
CCOc1ccc(NS(=O)(=O)c2ccc(NC(=S)NC(=O)CC(C)C)cc2)cc1 | ? | ? | -5%[9.24 µM] | 0 | ? | ?
COc1ccccc1-c1nnc(SCc2ccccn2)n1C | -27% | 9% | 2% | -11 | 9% | 8%
NC1=NC(c2cn(-c3ccccc3)nc2-c2cccs2)n2c(nc3ccccc32)N1 (stereo unspecified) | ? | ? | ? | -8 | 18µM* | -1%
COC(=O)[C@@]12C[C@@H](CC(=O)NCCCCc3ccccc3)C(=O)N(Cc3ccco3)C1=CCC(C)(C)C2 | -25% | 16µM* | ? | ? | -2% | ?
CC(C)C[C@H]1CN([C@@H](CC(C)C)CN2CCCC2CN2C(=S)NC[C@@H]2Cc2ccccc2)C(=S)N1CCc1ccccc1 (stereo partly specified) | ? | ? | 3% | 12 | -3% | ?
CC(C)C[C@H](NC(=O)c1nc[nH]c1C(=O)NCC(=O)OC(C)(C)C)C(=O)OCc1ccccc1 | 25% | ? | 0% | 32 | 1% | ?
O=C(N[C@H]1CCN2C(=O)c3ccccc3NC(=O)[C@@H]2C1)c1ccncc1 | 4%[176 µM] | / | / | / | / | /
O=[N+]([O-])c1cc(S(=O)(=O)N2CCCCC2)ccc1NCc1cccc(Cl)c1 | -4% | -16% | ? | -18 | -1% | 29µM*
O=C(Cc1cccs1)N1CCCN(C(=O)C2CC2)c2ccccc21 | 32% | / | / | / | / | /
Clc1ccc(Nc2ncnc3ccc(Br)cc23)cc1 | ? | 10µM* | ? | -9 | ? | 15µM*
O=C(CSc1nc2c([nH]c3ccccc32)c(=O)n1-c1ccccc1)Nc1ccccc1F | -19% | ? | / | / | / | ?
Cc1cc(C)cc(CN2CCC(Oc3ccc(C(=O)N4CCCC4)cc3)CC2)c1 | 10% | 21µM* | ? | ? | ? | 23µM*
COc1ccc(-c2csc(NC(=O)CSc3nnnn3C)n2)cc1OC | 7% | -21% | 4% | -22 | 12% | -22%
CCN(C[C@H]1N[C@@](Cc2ccccc2)(C(=O)OC)[C@H]2C(=O)N(Cc3ccccc3)C(=O)[C@@H]12)S(=O)(=O)c1ccccc1 | 136% | ? | 7% | -13 | 4% | 23µM*
CC1(C)Cc2ccccc2-c2nc(CN3CCCCC3)[nH]c(=O)c21 | 46% | / | / | / | / | /
CC(C)c1ncc(-c2ccccc2)[nH]1 | -1%[12.5 µM] | / | / | / | / | /
CCCCOc1ccc(-c2cn3ccccc3n2)cc1[N+](=O)[O-] | -26% | ? | ? | -11 | -22% | 26µM*
C/C(=N\NC(N)=S)C1CCCCCCCCCCC1 | -65% | / | / | / | / | /

Source: PubChem BioAssay
